Measured values as given in PubChem BioAssay AID585 (National Center for Advancing Translational Sciences (NCATS), 2007).
Hit rate of the full screen: of about 71,000 compounds, about 1,300 (1.8%) were called active. What follows is part of a selection rich in actives, with near analogues and random picks from the rest. Unmarked numbers belong to inactive results. Calls come from the whole dose curve.

Biological target: Beta-lactamase (Escherichia coli (strain K12)) (UniProt P00811)
Assay: Promiscuous and Specific Inhibitors of AmpC Beta-Lactamase (assay without detergent); for activity change, negative = inhibition: % of control where 0% means no effect
Conditions: AmpC nitrocefin hydrolysis, absorbance 480 nm, no detergent; series mostly up to 28.7 µM; activity change, negative = inhibition: at the top concentration
Summary of the method: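 Enzyme, pH 7.0 phosphate. Compound titrations were pre-incubated with AmpC for 15 min at room temperature before nitrocefin (stock 800 uM) addition; product formation was recorded at 480 nm every 20 s for 4 min.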
Potency is the fitted concentration of half-maximal effect.

Beta-lactamase (Escherichia coli (strain K12)), sequence (P00811 whole entry, looked up): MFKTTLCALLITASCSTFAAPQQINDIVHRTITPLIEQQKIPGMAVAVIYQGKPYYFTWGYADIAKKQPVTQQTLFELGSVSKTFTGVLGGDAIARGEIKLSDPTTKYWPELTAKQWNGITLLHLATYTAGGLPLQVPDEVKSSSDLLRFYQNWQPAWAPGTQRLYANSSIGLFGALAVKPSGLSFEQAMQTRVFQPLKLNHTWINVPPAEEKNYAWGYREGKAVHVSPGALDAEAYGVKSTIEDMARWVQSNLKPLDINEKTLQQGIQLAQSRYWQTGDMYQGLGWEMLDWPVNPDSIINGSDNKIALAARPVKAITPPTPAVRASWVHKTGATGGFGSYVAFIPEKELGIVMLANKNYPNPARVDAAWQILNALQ

Row | SMILES | activity change, negative = inhibition | Potency
1 | CC(CNC(=O)c1ccc(Br)o1)NC(=O)c1ccc(Br)o1 (configuration not stated) | -4.4% | 
2 | O=C(CN1C(=O)c2ccccc2S1(=O)=O)N1CCc2ccccc21 | -13.7% | 
3 | CCCC1C(c2ccccc2)C(C#N)(C#N)C2(C#N)CC1(N)NC2=O (configuration not stated) | 32% | 
4 | CCOc1ccc(Cn2nnc(C(=O)Nc3ccc(OC)cc3OC)c2N)cc1 | 15% | 
5 | CCOC(=O)N1CCC(Nc2c(NCCCN3CCN(c4ccc(OC)cc4)CC3)c(=O)c2=O)CC1 | 45.6% | 
6 | COC(=O)C1=C(C)Nc2ncnn2C1c1ccco1 (configuration not stated) | -4.6% | 
7 | O=C(O)c1c(Br)c(Br)c(Br)c(Br)c1C1c2ccc(O)cc2Oc2cc(O)ccc21 |  | 0.158 µM (active)
8 | CCCS(=O)(=O)N1CCCC(C(=O)NCc2ccco2)C1 (configuration not stated) | -0.5% | 
9 | CC(C)C[C@@H](CC(=O)N[C@@H](CCC(=O)O)CC(=O)O)NC(=O)[C@@H]1CCCC[C@H]1NC(=O)C[C@@H](NC(=O)C[C@H](Cc1c[nH]c2ccccc12)NC(=O)[C@@H]1CCCC[C@H]1N)C(C)C | 150% | 
10 | CN1CCC2(CC1)NC(=O)NC2=O | -9.4% | 
11 | COc1cccc(NC(=O)CN(C)S(=O)(=O)c2ccc(C)cc2)c1 | 4.9% | 
12 | NCC[Se][Se]CCN | 1.6% [at 5.75 µM] | 
13 | COc1ccc(C2CC(c3ccc(C)cc3)Nc3ncnn32)cc1 (configuration not stated) | 80.4% | 
14 | O=C1CC2(CCCCC2)Oc2ccc(OCC(=O)N3CCOCC3)cc21 | 54.1% | 
15 | COc1ccc(CC(=O)Nc2ccc(-c3nnc(-c4ccccc4)o3)cc2)cc1 | 8.9% | 
16 | CNC(=O)CN1C(=O)c2ccccc2S1(=O)=O |  | 3.98 µM [single pt active] (active)
17 | CCOC(=O)N1CCN(C(=O)C2CC(c3ccc(F)cc3)=NO2)CC1 (configuration not stated) |  | 3.98 µM [single pt active] (active)
18 | CCN1CCN(Cc2c(O)ccc3c(=O)c(-c4ccc(OC)c(OC)c4)c(C(F)(F)F)oc23)CC1 | 51.9% | 
19 | COc1ccc2oc(=O)c(C(=O)N3CCN(c4ccccc4F)CC3)cc2c1 | 43.1% | 
20 | COc1ccc(C(=O)N(Cc2ccc(N(C)C)cc2)C2CCS(=O)(=O)C2)cc1 (configuration not stated) | 37.7% | 
21 | Cc1nc2ccc(S(=O)(=O)NCC(=O)O)cc2s1 |  | inactive

Row | SMILES | activity change, negative = inhibition | Potency
22 | Cc1ccc(C(=O)OCC(=O)NCc2ccc3c(c2)OCO3)s1 | -2.6% | 
23 | CCN(CC)C(=O)CSc1nnc(-c2cccc(OC)c2)o1 | 25.2% | 
24 | Cn1cccc1C(=O)NC(=O)COC(=O)Cc1coc2ccc3ccccc3c12 |  | 12.6 µM (active)
25 | CCOC(=O)NCc1ccc2c(c1)OCO2 | -7.3% | 
26 | COc1ccc(Cc2nnc(NS(=O)(=O)Cc3ccccc3)s2)cc1 | -14.8% | 
27 | CCOc1ccc(OCC)c(NC(=O)C2CCN(S(=O)(=O)c3c(C)noc3C)CC2)c1 | 70.7% | 
28 | O=C(NCc1ccccn1)c1cc2ccccc2oc1=O | 0.3% | 
29 | CC(=O)Oc1ccc2c(C)c(CC(C)O)c(=O)oc2c1 (configuration not stated) | 0.7% | 
30 | Cc1cccc2c1N(CC(=O)OC(C)C)C(=O)C2=O | 1.8% | 
31 | O=C(CCN1C(=O)C2C3C=CC(C3)C2C1=O)Nc1ccccc1F (configuration not stated) | 2.3% | 
32 | Cc1ccc(CNC(=O)CCCNC(=O)c2ccc(Cl)cc2)n1C | 57.8% | 
33 | C=CCn1c(C)cc(C(=O)CN2C(=O)c3ccccc3C2=O)c1C | 5.1% | 
34 | CC1(C)SC2c3ccccc3C(=O)N2[C@@H]1C(=O)NCc1ccco1 (some centres not stated) | 7.2% | 
35 | CCOC(=O)Cc1csc(NC(=O)CN(C)S(=O)(=O)c2ccc3c(c2)CCC(=O)N3)n1 |  | 3.98 µM [single pt active] (active)
36 | Cc1nc2ccc(S(=O)(=O)NC(C(=O)N3CCCCCC3)C(C)C)cc2s1 (configuration not stated) |  | 3.98 µM [single pt active] (active)
37 | O=CN1CCN(C2CC(=O)N(c3ccc4c(c3)OCO4)C2=O)CC1 (configuration not stated) | 1.1% | 
38 | COc1ccc2[nH]cc(CCNc3nc(-c4cccc(NS(C)(=O)=O)c4)nc4ccccc34)c2c1 | -19.8% | 
39 | COc1ccc2oc(=O)c(C(=O)O)cc2c1 | -7.1% | 
40 | O=C(NCc1ccco1)C1CCCN(S(=O)(=O)c2cccc3nonc23)C1 (configuration not stated) | 0.9% | 
41 | CC1CCN(c2oc(-c3ccccc3F)nc2C#N)CC1 | 11.5% | 
42 | COC(=O)c1ccc(C(NC(=O)OCc2ccccc2)/C(C)=C/[C@@H](C)C(=O)NCc2cc(C)on2)cc1 (some centres not stated) | 79.5% | 

Row | SMILES | activity change, negative = inhibition | Potency
43 | O=C(COc1ccc2oc3c(c2c1)CCCC3)Nc1ccccn1 | -0.5% | 
44 | CCOC(=O)CSC1=C(C#N)C(c2ccco2)C(C(=O)OCc2ccccc2)=C(C)N1 (configuration not stated) | -9.8% | 
45 | CC1(C)CC(=O)C=C(NC2CC(C)(C)NC(C)(C)C2)C1 | -7.6% | 
46 | O=C(c1ccco1)N1CCN(C(=O)C2CC(c3ccc(F)cc3)=NO2)CC1 (configuration not stated) |  | 3.98 µM [single pt active] (active)
47 | CC(C)(C)NC(=O)NC(=O)COC(=O)Cn1c(C(F)(F)F)nc2ccccc21 | 24% | 
48 | CCOC(=O)Cc1csc(NC(=O)C(C)(C)C)n1 | 4.6% | 
49 | O=C(Cc1ccccc1)n1nc(-c2ccccc2)nc1NCc1ccco1 |  | 3.98 µM [single pt active] (active)
50 | CCOC(=O)Cc1csc(NC(=O)CSc2nc(C)cc(=O)[nH]2)n1 | -14.8% | 
51 | COc1ccccc1NC(=O)C1=C(C)Nc2nnnn2C1c1cccc(Br)c1 (configuration not stated) | 12.1% | 
52 | CC(C)(Cc1c[nH]c2ccc(Cl)cc12)NCCOc1ccccc1OCC1CC1 |  | 20 µM [single pt active] (active)
53 | COc1ccc(-c2nc(CS(=O)CC(=O)NCc3cccnc3)c(C)o2)cc1OC (configuration not stated) |  | 3.98 µM [single pt active] (active)
54 | COc1ccccc1N1CCN(C(=O)c2cc3c(-c4ccc(Cl)cc4)nn(C)c3s2)CC1 | 2.6% | 
55 | O=C(NCCN1C(=O)C2C3C=CC(C3)C2C1=O)Nc1ccccn1 (configuration not stated) |  | 3.98 µM [single pt active] (active)
56 | CCCc1nnc(NC(=O)CN2C(=O)c3ccccc3S2(=O)=O)s1 | -10.1% | 
57 | O=C1N=C(N2CCOCC2)CS1 | -5.9% | 
58 | COc1cccc(-c2nnc(NC(=O)c3ccc(S(=O)(=O)N(CC(C)C)CC(C)C)cc3)o2)c1 |  | 7.94 µM (active)
59 | O=C(NCCc1ccccn1)c1ccc(COc2ccccc2)o1 | 31.1% | 
60 | CCn1cc(C(=O)NCC2CCCO2)c(=O)c2cc(S(=O)(=O)N3CCCCC3)ccc21 (configuration not stated) | 94.7% | 
61 | CS(=O)(=O)N1CCC2(CC1)CN(Cc1cc(C(F)(F)F)cc(C(F)(F)F)c1)C2 | 63% | 
62 | Cn1nc(-c2ccc(Cl)cc2)c2cc(C(=O)NCc3ccco3)sc21 |  | 3.16 µM (active)
